Experimental data: the supplement of paper PMC6555819

Legend:
Assay in all cases: PBM binding z-score (relative to random genomic background probes); higher = stronger binding; sequences stand for … in GC…GCGATTGACAGCGTAGAATGAAGG
[1] = system: FXR:RXRa (NR concentration 270 nM, RXRa partner concentration 90 nM)
Summary of the method: (§1)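 Probes were double-stranded and carried 34-nt variable regions with direct-repeat seeds, single-nucleotide variants, half-site ablations and random human genomic background sequences, printed on custom Agilent 4×180K protein-binding microarrays. Arrays were incubated 1 h with ligand-free nuclear receptor dimers in PBS pH 7.4, 2% milk, 0.02% Triton X-100, 1 mM DTT, 0.2 mg/mL BSA and 0.4 mg/ml salmon testes DNA. Antibodies against each partner (one per run) detected binding, and scanned fluorescence was regression-normalized. Binding z-scores use the random background probes as reference.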

[2] = system: LXRa:RXRa (NR concentration 270 nM, RXRa partner concentration 90 nM)
Summary of the method: as §1

[3] = system: LXRa homodimer (NR concentration 270 nM)
Summary of the method: as §1

[4] = system: LXRb:RXRa (NR concentration 270 nM, RXRa partner concentration 90 nM)
Summary of the method: as §1

[5] = system: LXRb homodimer (NR concentration 270 nM)
Summary of the method: as §1

[6] = system: PPARa:RXRa (NR concentration 270 nM, RXRa partner concentration 90 nM)
Summary of the method: as §1

[7] = system: PPARg:RXRa (NR concentration 180 nM, RXRa partner concentration 90 nM)
Summary of the method: as §1

[8] = system: PPARg:RXRa 270nM:90nM, anti-RXR (NR concentration 270 nM, RXRa partner concentration 90 nM)
Summary of the method: as §1

[9] = system: PPARg:RXRa 30nM:10nM, anti-RXR (NR concentration 30 nM, RXRa partner concentration 10 nM)
Summary of the method: as §1

[10] = system: PPARg:RXRa 90nM:30nM, anti-RXR (NR concentration 90 nM, RXRa partner concentration 30 nM)
Summary of the method: as §1

Sequence	PBM binding z-score [1]	PBM binding z-score [2]	PBM binding z-score [3]	PBM binding z-score [4]	PBM binding z-score [5]	PBM binding z-score [6]	PBM binding z-score [7]	PBM binding z-score [8]	PBM binding z-score [9]	PBM binding z-score [10]
TCATATAGATAAAGGTGAAAGTCGAACGATATGA	0.837	1.1	0.162	1.26	0.134	2.57	2.33	3.51	4.36	4.09
CCTAATTGGTCAAGGTCACACACGCTATAGGTAC	4.21	4.15	2.33	4.22	1.18	4.36	3.13	3.45	1.13	2.69
CCTTACGGCTCACTCCAGGTTATAGCATCGGAGT	0.29	0.942	1.31	0.0567	0.303	-0.0224	0.265	-0.277	0.181	-0.238
CATACAGGGTCAGCCAGGCCAGAGTAGGGACGGC	4.87	3.33	-0.255	2.24	0.282	4.45	3.65	3.21	0.666	2.01
AGTCGAAGTTCATCTAGGTAACGTAAGATATGCT	2.95	2.8	1.21	1.62	0.0848	2.8	1.9	2.32	0.883	1.66
GGAACGAGGGGATTCGAGTTGATAGCATGGCGAT	-0.431	-0.53	-0.577	-0.641	-0.654	-0.413	0.315	-0.471	-0.474	-0.523
AGAATGAGGTTACCAAAGATAAGGGAAACGCTTG	1.56	1.65	-0.398	1.2	-0.13	3.46	2.87	2.43	0.9	1.9
TCGAGTAGGTAACCAATGGGGCATTCAGCTTTCT	-0.177	0.0243	-0.581	0.362	-0.995	0.488	-0.0874	0.632	1.08	0.602
TAGCCTAGGTCATGGGCCATTATACCACGCGAAC	4.64	3.37	0.43	2.95	0.468	4.24	4.34	4.26	1.44	2.97
TGAATGAGGTTATAAGATCAGAGAACGTTGCAAA	1.28	1.23	-0.332	0.897	-0.296	2.62	1.45	1.83	1.04	1.35
AGAAGGAGGGCAATGAGTTGATAGCACGGGTGGC	0.307	0.255	0.19	0.452	0.521	1.2	1.33	0.786	-0.173	0.451
AGAATGAGGTTACCAAAGATCATGGAAACGCTTG	2.05	6.75	-0.149	3.98	-0.29	3.63	2.88	2.95	1.11	2.19
TAGCCTAGGTCATGCGGGCCAGTGTAGTGTCGGC	3.71	2.88	-0.0482	1.38	-0.348	3.17	1.5	2.27	-0.122	1.26
AGTCAAAGTTCAGGACGAGGTAACGGAAAGCACG	3.52	3.93	0.925	1.77	0.134	3.46	4.45	4.88	1.83	3.87
TTACCAAGGTGAGCGGAGGTCGTTGATCCAACTC	1.38	1.36	-0.4	0.829	-1.16	1.81	0.414	1.19	0.0694	0.605
GTACCAAGGTGAATAGGTCGTAGATGAGTAGGCG	0.946	0.897	-0.305	0.416	-0.297	2.39	1.82	2.02	0.602	1.25
AATCAAAGTTCACTAGGTAACGTAAGATTCAGCT	4.99	5.49	4.91	3.21	1.43	4.48	5.39	4.91	2.47	3.92
ATCGAAAGGTCGTAAGGTGAGTATACAGAAAGGC	4.53	3.79	0.462	2.98	0.6	4.62	3.45	3.46	1.6	2.5
GCTATTAGATGAAAGGGCAACCGAATGATTCTCG	-0.0836	0.345	0.21	0.469	-0.27	2.46	3.72	5.46	4.56	5.76
TCGAGTAGGTTACCAATGGGGCATTCAGCTTTCT	0.0683	1.23	-0.798	0.966	-0.683	1.26	0.191	1.15	1.14	1.11
ATCTCTAGGTCAAGTTCAGTGAAAGATCGATAGA	5.11	5.65	4.79	3.98	3.26	4.74	5.82	5.4	2.79	4.77
TCATATAGGTTAATGCTAGGTGAAAGTCCGATCT	1.19	2.25	0.441	1.28	0.557	2.55	2.14	3.06	3.79	3.26
ATAACAAGGTGATCGTGAGGTCGTTGATACTAAC	1.71	1.19	0.521	1.1	0.521	1.89	0.967	0.692	0.235	0.705
